Assay results from PubChem BioAssay (Tox21).
Records with an inconclusive call do not appear. Calls of active or inactive are those of the source. The call rests on the fitted dose curve. Non-standard residues stand in square brackets, D forms with d. Residues, ends and D or L forms follow the SMILES beside them. *: point of attachment. Sta = CC(C)C[C@H](N)[C@@H](O)CC(=O)O; Isovaleryl = CC(C)CC(=O)*

How the values were obtained:
[1] = target: Acetylcholinesterase (Homo sapiens) (UniProt P22303); experiment: Acetylcholinesterase (AChE) small molecule antagonists: colormetric cell-based qHTS assay (AID 1347395); further: nearly all actives have a fitted effect of over 30% in size
Procedure, shortened: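 Homogeneous whole-cell format. SH-SY5Y cells seeded overnight, dosed with compound (30 min, 37 C, 5% CO2), then given DTNB/acetylthiocholine cocktail for 90 min at 37 C; colorimetric signal.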

[2] = target: Acetylcholinesterase (Homo sapiens) (UniProt P22303); experiment: Acetylcholinesterase (AChE) small molecule antagonists: enzyme-based qHTS assay (AID 1347397); conditions: Potency: AChE enzyme activity inhibition; outcome: AChE enzyme activity inhibition; further: nearly all actives have a fitted effect of over 55% in size
Procedure, shortened: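 Colorimetric DTNB readout of acetylthiocholine hydrolysis, 10 min at room temperature, after 30 min room-temperature exposure of 50 mU/mL recombinant human enzyme to compound; DMSO vehicle control.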

[3] = target: Acetylcholinesterase (Homo sapiens) (UniProt P22303); experiment: Acetylcholinesterase (AChE) small molecule antagonists: fluorescence cell-based qHTS assay (AID 1347398); conditions: Potency: AChE activity; outcome: AChE activity; further: nearly all actives have a fitted effect of over 50% in size
Procedure, shortened: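 Cellular AChE activity read as thiocholine from acetylthiocholine hydrolysis, detected by Thiolite Green fluorescence at 490/520 nm after 40 min at room temperature. Compounds were pre-incubated 30 min at 37 C on adherent SH-SY5Y cells.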

[4] = target: Acetylcholinesterase (Homo sapiens) (UniProt P22303); experiment: Acetylcholinesterase (AChE) small molecule antagonists: enzyme-based qHTS assay with human liver microsomes (AID 1347399); conditions: Potency: qHTS inhibition; outcome: qHTS inhibition; further: nearly all actives have a fitted effect of over 60% in size
Procedure, shortened: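 Recombinant human AChE (50 mU/mL in the enzyme mix) and human liver microsomes (0.25 mg/mL final) were preincubated with compound and NADPH (0.25 mg/mL final) for 30 min at 37 C. Acetylthiocholine/DTNB was then added; thiocholine was read colorimetrically after 10 min at room temperature.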
On the % scale 0 is the no-effect control and ±100 the full control effect.

Sequence of Acetylcholinesterase (Homo sapiens) (P22303 whole entry, looked up): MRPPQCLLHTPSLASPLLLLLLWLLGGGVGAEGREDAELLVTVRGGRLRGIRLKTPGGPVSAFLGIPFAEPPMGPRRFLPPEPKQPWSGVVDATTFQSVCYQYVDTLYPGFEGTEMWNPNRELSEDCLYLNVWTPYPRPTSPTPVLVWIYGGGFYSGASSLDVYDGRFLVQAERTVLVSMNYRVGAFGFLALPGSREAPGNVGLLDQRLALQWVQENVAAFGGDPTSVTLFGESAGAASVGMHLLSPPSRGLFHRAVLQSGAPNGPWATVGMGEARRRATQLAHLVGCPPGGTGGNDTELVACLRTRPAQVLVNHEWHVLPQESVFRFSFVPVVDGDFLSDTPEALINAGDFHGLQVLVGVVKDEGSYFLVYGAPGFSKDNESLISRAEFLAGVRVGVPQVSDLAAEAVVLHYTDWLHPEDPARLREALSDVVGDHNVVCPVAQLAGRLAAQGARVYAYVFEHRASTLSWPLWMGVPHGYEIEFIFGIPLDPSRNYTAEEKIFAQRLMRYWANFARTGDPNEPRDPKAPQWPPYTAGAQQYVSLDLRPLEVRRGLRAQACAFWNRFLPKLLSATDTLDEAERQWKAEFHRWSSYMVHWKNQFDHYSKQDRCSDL

CC(CC(C)(C)C)CC(C)(C)CC(C)(C)C (stereo not given)
inactive: Potency [1] | Potency [2] | Potency [3] | Potency [4]

O=S(=O)(O)CCO
inactive: Potency [1] | Potency [2] | Potency [3] | Potency [4]

CCCC(CCC)(C(=O)OCC)C(=O)OCC
inactive: Potency [1] | Potency [2] | Potency [3] | Potency [4]

O=[N+]([O-])c1nccn1CO[C@@H](CO)[C@H](O)CO
inactive: Potency [1] | Potency [2] | Potency [3] | Potency [4]

CCCCCCCCCCCCCC(=O)OCC
inactive: Potency [1] | Potency [2] | Potency [3] | Potency [4]

NS(=O)(=O)c1cc(-c2nn[nH]n2)c(NCc2cccs2)cc1Cl
inactive: Potency [1] | Potency [2] | Potency [3] | Potency [4]

CCn1cc(C(=O)O)c(=O)c2cc3c(cc21)OCO3
inactive: Potency [1] | Potency [2] | Potency [3] | Potency [4]

Cc1ccc(S(=O)(=O)NC(=O)NN2CC3CCCC3C2)cc1 (stereo not given)
inactive: Potency [1] | Potency [2] | Potency [3] | Potency [4]

Cc1cc(F)ccc1-c1cc(N2CC[C@@H](O)[C@H]2CO)ncc1N(C)C(=O)C(C)(C)c1cc(C(F)(F)F)cc(C(F)(F)F)c1
inactive: Potency [1] | Potency [2] | Potency [3] | Potency [4]

CCCOC(=O)CC
inactive: Potency [1] | Potency [2] | Potency [3] | Potency [4]

O=C(CCCCCCCCc1cccnc1)N1CCC(C=C(c2ccccc2)c2ccccc2)CC1
inactive: Potency [1] | Potency [2] | Potency [3] | Potency [4]

CCCCCCCCCCOS(=O)(=O)O
inactive: Potency [1] | Potency [2] | Potency [3] | Potency [4]

C=CC(=O)OCC(CO)(COCC(COC(=O)C=C)(COC(=O)C=C)COC(=O)C=C)COC(=O)C=C
inactive: Potency [1] | Potency [2] | Potency [3] | Potency [4]

NCCNC(=O)c1ccc(Cl)cn1
inactive: Potency [1] | Potency [2] | Potency [3] | Potency [4]

CC(C)(C)NCC(O)COc1ccccc1OCC1CCCO1 (stereo not given)
inactive: Potency [1] | Potency [2] | Potency [3] | Potency [4]

Cc1c(Cl)cccc1Cl
inactive: Potency [1] | Potency [2] | Potency [3] | Potency [4]

CCCC(C)C(=O)O (stereo not given)
inactive: Potency [1] | Potency [2] | Potency [3] | Potency [4]

CC(C)CC(=O)N[C@H](C(=O)N[C@H](C(=O)N[C@@H](CC(C)C)[C@@H](O)CC(=O)N[C@@H](C)C(=O)N[C@@H](CC(C)C)[C@@H](O)CC(=O)O)C(C)C)C(C)C (Isovaleryl-VV[Sta]A[Sta]-OH)
inactive: Potency [1] | Potency [2] | Potency [3] | Potency [4]

Clc1ccc(Nc2nnc(Cc3ccncc3)c3ccccc23)cc1
inactive: Potency [1] | Potency [2] | Potency [3] | Potency [4]

CC(=O)OCCOCCOCCOC(C)=O
inactive: Potency [1] | Potency [2] | Potency [3] | Potency [4]

CC(C)c1cc2c(cc1S(=O)(=O)O)[C@@]1(C)CCC[C@@](C)(C(=O)O)[C@@H]1CC2
inactive: Potency [1] | Potency [2] | Potency [3] | Potency [4]

CC(C)=CCC[C@](C)(O)[C@@H]1CC=C(C)CC1
inactive: Potency [1] | Potency [2] | Potency [3] | Potency [4]

C=C[C@H]1CN2CC[C@H]1C[C@H]2[C@H](O)c1ccnc2ccc(OC)cc12
inactive: Potency [1] | Potency [2] | Potency [3] | Potency [4]

O=C1c2c(O)cccc2Cc2cccc(O)c21
inactive: Potency [1] | Potency [2] | Potency [3] | Potency [4]

CCOC(=O)c1ccc(N)cc1
inactive: Potency [1] | Potency [2] | Potency [3] | Potency [4]

CC(=O)Nc1ccccc1
inactive: Potency [1] | Potency [2] | Potency [3] | Potency [4]

CN(C)CCCNCCC#N
inactive: Potency [1] | Potency [2] | Potency [3] | Potency [4]

CC(Oc1c(Cl)cccc1Cl)C1=NCCN1 (stereo not given)
inactive: Potency [1] | Potency [2] | Potency [3] | Potency [4]

CCCCNC(N)=O
inactive: Potency [1] | Potency [2] | Potency [3] | Potency [4]

NC(N)=NCCN1CCCCCCC1
inactive: activity, negative = inhibition [1] 6.69% [at 0.435 µM] | activity change, negative = inhibition [2] 0% [at 0.435 µM] | activity change, negative = inhibition [3] 3.67% [at 0.439 µM] | activity change, negative = inhibition [4] -0.084% [at 0.435 µM]

O=C(c1ccccc1O)c1ccccc1O
inactive: Potency [1] | Potency [2] | Potency [3] | Potency [4]

O=S(=O)(O)CC(O)CCl (stereo not given)
inactive: Potency [1] | Potency [2] | Potency [3] | Potency [4]

COc1cc([N+](=O)[O-])ccc1N
inactive: Potency [1] | Potency [2] | Potency [3] | Potency [4]

CC(C)OC(=O)OCOP(=O)(CO[C@H](C)Cn1cnc2c(N)ncnc21)OCOC(=O)OC(C)C
inactive: Potency [1] | Potency [2] | Potency [3] | Potency [4]

N#CCC(=O)NN
inactive: Potency [1] | Potency [2] | Potency [3] | Potency [4]

F[Si-2](F)(F)(F)(F)F
inactive: Potency [1] | Potency [2] | Potency [3] | Potency [4]

CCc1cc2cc(OC)c(OC)cc2c(Cc2ccccc2)n1
inactive: Potency [1] | Potency [2] | Potency [3] | Potency [4]

CCOC(=O)CC(=O)c1ccccc1
inactive: Potency [1] | Potency [2] | Potency [3] | Potency [4]

Cc1cc(Nc2ccc(O)cc2)ccc1N
inactive: Potency [1] | Potency [2] | Potency [3] | Potency [4]

CCCCCCC(=O)c1ccccc1
inactive: Potency [1] | Potency [2] | Potency [3] | Potency [4]

CCCCC(CC)C(=O)OCCOCCOCCOC(=O)C(CC)CCCC (stereo not given)
inactive: Potency [1] | Potency [2] | Potency [3] | Potency [4]

CN(C)Cc1ccccc1
inactive: Potency [1] | Potency [2] | Potency [3] | Potency [4]

CC12CCCC=C1C(=O)OC2=O (stereo not given)
inactive: Potency [1] | Potency [2] | Potency [3] | Potency [4]

C[C@]1(Cn2ccnn2)[C@H](C(=O)O)N2C(=O)C[C@H]2S1(=O)=O
inactive: Potency [1] | Potency [2] | Potency [3] | Potency [4]

OC[C@H]1O[C@H](O[C@H]2O[C@H](CO)[C@@H](O)[C@H](O)[C@H]2O)[C@H](O)[C@@H](O)[C@@H]1O
inactive: Potency [1] | Potency [2] | Potency [3] | Potency [4]

CCCCCCCC1CCCC1=O (stereo not given)
inactive: Potency [1] | Potency [2] | Potency [3] | Potency [4]

Oc1ccc(Cl)cc1Sc1cc(Cl)ccc1O
inactive: Potency [1] | Potency [2] | Potency [3] | Potency [4]

CC(C)NC(=O)NC(C)C
inactive: Potency [1] | Potency [2] | Potency [3] | Potency [4]

C[C@H]1O[C@H](O[C@H]2[C@H](O)[C@@H](O)[C@@H](O[C@H]3[C@H](O)[C@@H](O)[C@H](O)O[C@@H]3CO)O[C@@H]2CO)[C@H](O)[C@@H](O)[C@@H]1N[C@H]1C=C(CO)[C@@H](O)[C@H](O)[C@H]1O
inactive: Potency [1] | Potency [2] | Potency [3] | Potency [4]

COc1cc(S(N)(=O)=O)cc(C(=O)O)c1OC
inactive: Potency [1] | Potency [2] | Potency [3] | Potency [4]

CC(C)(O)CCC(C)(C)O
inactive: Potency [1] | Potency [2] | Potency [3] | Potency [4]

Cc1cc(Cc2cc(C)cc(C(C)(C)C)c2O)c(O)c(C(C)(C)C)c1
inactive: Potency [1] | Potency [2] | Potency [3] | Potency [4]

CCCc1ccccc1O
inactive: Potency [1] | Potency [2] | Potency [3] | Potency [4]

CC(O)(c1ccc(Cl)cc1)c1ccc(Cl)cc1
inactive: Potency [1] | Potency [2] | Potency [3] | Potency [4]

CCOCCC(=O)OCC
inactive: Potency [1] | Potency [2] | Potency [3] | Potency [4]

Cc1ccc(NC=O)c(C)c1
inactive: Potency [1] | Potency [2] | Potency [3] | Potency [4]

c1cc(C(c2ccc(OCC3CO3)cc2)C(c2ccc(OCC3CO3)cc2)c2ccc(OCC3CO3)cc2)ccc1OCC1CO1 (stereo not given)
inactive: Potency [1] | Potency [2] | Potency [3] | Potency [4]

Cc1nc2ccccc2s1
inactive: Potency [1] | Potency [2] | Potency [3] | Potency [4]

O=C(c1ccc(O)cc1)c1ccc(O)cc1
inactive: Potency [1] | Potency [2] | Potency [3] | Potency [4]

CCC[C@H](N[C@@H](C)C(=O)N1[C@H](C(=O)O)C[C@@H]2CCCC[C@@H]21)C(=O)OCC
inactive: Potency [1] | Potency [2] | Potency [3] | Potency [4]
